Among the data in the antibiotic and cytotoxicity screens of Wong et al. (2023) are cytotoxicity call values, retold here.

SMILES strings stand for the structures. The campaign covered roughly 39,000 compounds. About 3,300 (8.5%) were called active. What follows is part of a selection rich in actives, with near analogues and random picks from the rest.

This assay deals with HepG2. Description: cytotoxicity call (relative viability < 0.9). The note with it: 10 µM.
For `C[C@H](CO)N1C[C@H](C)[C@@H](CN(C)Cc2ccc3c(c2)OCO3)Oc2ccc(NC(=O)Nc3ccc(C(F)(F)F)cc3)cc2C1=O`, the cytotoxicity call is “active”. The result for `C[C@@H]1CN([C@@H](C)CO)C(=O)c2cc(NS(=O)(=O)c3cn(C)cn3)ccc2O[C@@H]1CN(C)C(=O)Nc1ccccc1` reads “inactive”; that for `CCCC[C@@H](O)c1ccccc1`, “inactive”; that for `CCCCNc1ccc(C(=O)OCCOCCOCCOCCOCCOCCOCCOCCOCCOC)cc1`, “inactive”. `C[C@@H]1CCCCO[C@@H](CN(C)CC2CCCCC2)[C@H](C)CN([C@H](C)CO)C(=O)c2cc(NC(=O)Nc3ccc4c(c3)OCO4)ccc2O1`: the cytotoxicity call was “inactive”.

Take `C[C@H]1CN([C@@H](C)CO)C(=O)CCCn2nncc2CO[C@H]1CN(C)C(=O)Nc1ccccc1C(F)(F)F`: the cytotoxicity call was “active”. The result for `C[C@@H]1CN([C@H](C)CO)C(=O)c2cc(NS(=O)(=O)c3ccc(Cl)cc3)ccc2O[C@H]1CN(C)Cc1ccc(-c2ccccc2)cc1` reads “inactive”.

Turning to `CCCN(C)C[C@H]1OCCCC[C@H](C)Oc2ccc(NS(C)(=O)=O)cc2C(=O)N([C@H](C)CO)C[C@H]1C`, the cytotoxicity call is “inactive”. With `COc1ccc(CN(C)C[C@@H]2OCCCC[C@H](C)Oc3ccc(NC(=O)Nc4ccc(C(F)(F)F)cc4)cc3C(=O)N([C@@H](C)CO)C[C@H]2C)cc1`, the cytotoxicity call is “active”. The result for `C[C@@H]1CCCCO[C@H](CN(C)S(=O)(=O)c2ccc(Cl)cc2)[C@@H](C)CN([C@H](C)CO)C(=O)c2cc(NC(=O)Cc3ccccc3)ccc2O1` reads “active”; that for `COc1ccc(S(=O)(=O)Nc2ccc3c(c2)CC(=O)N([C@H](C)CO)C[C@H](C)[C@H](CN(C)S(=O)(=O)c2ccc(C)cc2)O3)cc1`, “inactive”; that for `CC(C)CC#Cc1ccc2c(c1)O[C@@H](CN(C)S(=O)(=O)c1ccc(F)cc1)[C@@H](C)CN([C@H](C)CO)S2(=O)=O`, “inactive”. The result for `CO[C@@H]1CN(C)C(=O)c2ccc(NC(=O)c3ccc(F)cc3)cc2OC[C@H](C)N(C(=O)CN(C)C)C[C@@H]1C` reads “inactive”; that for `CN1CCN(C(=O)C[C@@H]2CC[C@H]3[C@H](COc4ccc(NC(=O)c5ccc(F)c(F)c5)cc4C(=O)N3C)O2)CC1`, “inactive”.

As for `C[C@H]1CN([C@@H](C)CO)C(=O)c2cc(NC(=O)CCN3CCOCC3)ccc2O[C@@H]1CN(C)C(=O)Nc1ccc2c(c1)OCO2`, the cytotoxicity call is “inactive”. To `C=CCOC(=O)[C@@H]1[C@H]2C(=O)O[C@H](c3ccccc3)[C@H](c3ccccc3)N2[C@H](c2ccc(OCCOC(=O)[C@H]3C[C@H]4C(=O)NCC(=O)N4[C@H]3c3cccc(OCCO)c3)cc2)[C@@]12C(=O)Nc1ccccc12` belongs “inactive”; to `O=C(CN1CCOCC1)N[C@H]1CC[C@@H](CCNC(=O)C2CCCCC2)O[C@@H]1CO`, “inactive”. To `C[C@H](CO)N1C[C@H](C)[C@H](CN(C)Cc2ccc3c(c2)OCO3)Oc2c(NS(C)(=O)=O)cccc2C1=O` belongs “inactive”; to `Cn1cnc(S(=O)(=O)N2C[C@@H](O)COC[C@H]3O[C@H](CC(=O)NCc4ccc(F)cc4)CC[C@@H]32)c1`, “inactive”. For `C[C@H](CO)N1C[C@H](C)[C@H](CN(C)C(=O)Nc2ccc(C(F)(F)F)cc2)OCCCC[C@H](C)Oc2ccc(NC(=O)c3ccncc3)cc2C1=O`, the cytotoxicity call was “inactive”. To `COc1ccc(CN(C)C[C@H]2OCCCC[C@H](C)Oc3ccc(NC(=O)Nc4ccc(C(F)(F)F)cc4)cc3C(=O)N([C@H](C)CO)C[C@H]2C)cc1` belongs “active”; to `C[C@@H]1CN([C@H](C)CO)S(=O)(=O)c2ccc(C3=CCCCC3)cc2O[C@H]1CN(C)S(=O)(=O)c1cn(C)cn1`, “inactive”; to `CC(C)NC(=O)Nc1cccc2c1O[C@@H](CN(C)C(=O)Nc1ccc3c(c1)OCO3)[C@@H](C)CN([C@@H](C)CO)C2=O`, “inactive”.

Consider `CC(C)NC(=O)[C@@H]1c2ccccc2C(=O)N(Cc2cc(F)cc(C(F)(F)F)c2)[C@H]1c1ccc(CO)cc1`, for which the cytotoxicity call is “inactive”. The result for `COc1ccc(S(=O)(=O)N(C)C[C@H]2Oc3ccc(NS(=O)(=O)c4cn(C)cn4)cc3CC(=O)N([C@H](C)CO)C[C@H]2C)cc1` reads “inactive”; that for `Nc1ncnc2[nH]cnc12`, “inactive”; that for `NC(=O)c1cccnc1N1CCN(C(=O)[C@@H]2CC(=O)N(C3CC3)C2)CC1`, “inactive”. To `CC(=O)N1Cc2cc(C(=O)NCC(F)(F)F)nc(-c3cccc(-c4cc5ccccc5o4)c3)c2[C@H]1CCO` belongs “inactive”; to `Cc1ccc(S(=O)(=O)Nc2ccc3c(c2)C(=O)N([C@H](C)CO)C[C@H](C)[C@@H](CN(C)Cc2ccc(Cl)c(Cl)c2)OCCCC[C@@H](C)O3)cc1`, “inactive”.

With `COc1cc2c(c3ccccc13)OC(C)(C)C=C2`, the cytotoxicity call is “inactive”. To `O=C(C[C@@H]1CC=CCC[C@H](Cc2ccc(F)cc2)C(=O)OC[C@H](Cc2c[nH]c3ccccc23)NC1=O)N[C@H](CO)Cc1ccccc1` belongs “active”; to `CC(C)NC(=O)Nc1ccc2c(c1)C(=O)N([C@@H](C)CO)C[C@@H](C)[C@H](CN(C)Cc1ccc(Oc3ccccc3)cc1)O2`, “inactive”.

In the case of `COc1ccc(S(=O)(=O)N(C)C[C@H]2OCCCC[C@@H](C)Oc3ccc(NC(=O)Nc4ccc5c(c4)OCO5)cc3C(=O)N([C@H](C)CO)C[C@@H]2C)cc1`, the cytotoxicity call was “inactive”. On to `NC(=O)c1ccccc1C(N)=O`, for which the cytotoxicity call was “inactive”. On to `C[C@H](CO)N1C[C@H](C)[C@@H](CN(C)CC2CC2)Oc2ccc(NS(=O)(=O)c3cccs3)cc2CC1=O`, for which the cytotoxicity call is “inactive”. For `CC(=O)O.N=C(N)NN=Cc1c(Cl)cccc1Cl`, the cytotoxicity call was “inactive”. To `COCC#Cc1cnc2c(c1)C(=O)N([C@H](C)CO)C[C@@H](C)[C@H](CN(C)C(C)=O)O2` belongs “inactive”; to `C[C@H](CO)N1C[C@H](C)[C@@H](CN(C)Cc2ccc(-c3ccccc3)cc2)Oc2ccc(NC(=O)Nc3ccccc3)cc2CC1=O`, “active”; to `C[C@@H]1CN([C@@H](C)CO)C(=O)c2cc(C3=CCCC3)cnc2O[C@H]1CN(C)C(=O)Nc1ccc(C(F)(F)F)cc1`, “inactive”. On to `C[C@@H](O)[C@H](N)C(=O)N[C@@H](CCCCN)C(=O)N1CCC[C@H]1C(=O)N[C@@H](CCCNC(=N)N)C(=O)O`, for which the cytotoxicity call was “inactive”.

With `COCC#Cc1ccc2c(c1)O[C@H](CN(C)S(=O)(=O)c1ccc(OC)cc1)[C@@H](C)CN([C@H](C)CO)S2(=O)=O`, the cytotoxicity call was “inactive”. To `C[C@@H]1CCCCO[C@@H](CN(C)C(=O)Nc2ccc(C(F)(F)F)cc2)[C@H](C)CN([C@H](C)CO)C(=O)c2cc(NS(=O)(=O)c3ccccc3)ccc2O1` belongs “active”. Consider `C[C@@H]1CN([C@H](C)CO)C(=O)c2cc(C#CC3(O)CCCC3)cnc2O[C@@H]1CN(C)C(=O)CN(C)C`, for which the cytotoxicity call is “inactive”. To `O=c1[nH][n+](-c2ccccc2)no1` belongs “inactive”.

As for `C[C@H]1O[C@@H](O[C@H]2[C@@H](O)C[C@H](O[C@H]3[C@@H](O)C[C@H](O[C@H]4CC[C@@]5(C)[C@H](CC[C@@H]6[C@@H]5C[C@@H](O)[C@]5(C)[C@@H](C7=CC(=O)OC7)CC[C@]65O)C4)O[C@@H]3C)O[C@@H]2C)C[C@H](O)[C@@H]1O`, the cytotoxicity call is “active”. To `CC(C)CC#Cc1ccc2c(c1)O[C@@H](CN(C)C(=O)c1cccnc1)[C@@H](C)CN([C@H](C)CO)S2(=O)=O` belongs “inactive”. Consider `COc1cc(F)c(C(C)C)cc1-c1ccc(C(F)(F)F)cc1CN1C(=O)O[C@H](c2cc(C(F)(F)F)cc(C(F)(F)F)c2)[C@@H]1C`, for which the cytotoxicity call is “inactive”.
